System: HEK293 WT BDD-FVIII-Gluc
Experiment: secreted FVIII-Gluc luciferase Z-score vs DMSO control; higher = more FVIII-Gluc secretion
Settings: 5 µM
Method: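 Natural plant-compound library (480 compounds, ST catalogue IDs) screened on HEK293 cells stably expressing WT BDD-FVIII-Gaussia luciferase fusion at 5 µM. Secreted Gluc activity in the medium is given as a Z-score relative to DMSO controls.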

Row | SMILES | secreted FVIII-Gluc luciferase Z-score
1 | O=C(/C=C/c1ccc(O)c(O)c1)OC(Cc1ccc(O)c(O)c1)C(=O)O (configuration not stated) | 0.861
2 | C[C@H](CCC(=O)O)[C@H]1CC[C@H]2[C@@H]3[C@H](O)C[C@@H]4C[C@H](O)CC[C@]4(C)[C@H]3C[C@H](O)[C@]12C | -0.337
3 | CCC(=O)OCC(=O)[C@@]1(OC(=O)CC)[C@@H](C)C[C@H]2[C@@H]3CCC4=CC(=O)C=C[C@]4(C)[C@@]3(F)[C@@H](O)C[C@@]21C | 3.76
4 | COc1cc2c(C)c3c4c(cc(OC)c(OC)c4c2cc1OC)CCN3C | -1.2
5 | C/C(=C\CNc1ncnc2nc[nH]c12)CO | 0.549
6 | COc1ccc(-c2coc3cc(O)cc(O)c3c2=O)cc1 | 0.185
7 | COc1cc2cc(Oc3ccc4ccc(=O)oc4c3)c(=O)oc2cc1O | 0.379
8 | N=c1ccn2c(n1)OC1C2OC(CO)[C@H]1O (some centres not stated) | -1.3
9 | CC1(C)[C@@H](O)CC[C@]2(C)[C@H]3C(=O)C=C4[C@@H]5C[C@@](C)(C(=O)O)CC[C@]5(C)CC[C@@]4(C)[C@]3(C)CC[C@@H]12 | 0.00884
10 | COc1ccc2c(C)cc(=O)oc2c1 | 0.626
11 | CC[C@H](CC[C@@H](C)[C@H]1CC[C@H]2[C@@H]3CC=C4C[C@@H](O)CC[C@]4(C)[C@H]3CC[C@]12C)C(C)C | -0.318
12 | COc1cc(C(=O)OC2CC(C)=CCC3(C)CCC(O)(C(C)C)C23)ccc1O (configuration not stated) | -0.405
13 | COc1cn(C2OC(CO)C(O)C2O)c(=O)[nH]c1=O (configuration not stated) | -0.271
14 | COc1cc(C=O)ccc1O | 0.374
15 | CN1C(CC(=O)c2ccccc2)CCC[C@H]1C[C@H](O)c1ccccc1 (some centres not stated) | 0.401
16 | CC(=O)OC1CCC2(C)C3CCC4(C)C(CC5CCCCC54C(C)=O)C3CC(=O)C2(O)C1 (configuration not stated) | 0.153
17 | COc1cccc2oc(-c3ccc(O)cc3)cc(=O)c12 | 1.3
18 | CCn1nc(C(=O)O)c(=O)c2cc3c(cc21)OCO3 | -1.17
19 | C=C[C@@]1(C)C=C2CC[C@@H]3[C@](C)(CCC[C@@]3(C)C(=O)O)[C@H]2CC1 | -0.481
20 | NC[C@@H]1O[C@H](O[C@H]2[C@@H](O)[C@H](O[C@@H]3[C@@H](O)[C@H](N)C[C@H](N)[C@H]3O[C@H]3O[C@H](CN)[C@@H](O)[C@H](O)[C@H]3N)O[C@@H]2CO)[C@H](N)[C@@H](O)[C@@H]1O | 0.572
21 | COc1cc(/C=C/C(=O)CC(=O)/C=C/c2ccc(O)c(OC)c2)ccc1O | 0.567
22 | O=c1cc(CO)occ1O | 0.0386
23 | COc1ccc([C@@H]2CC(=O)c3c(O)cc(O)cc3O2)cc1O | 0.825
24 | C[C@H](O)[C@H](O)[C@@H](O)c1cnc2nc(N)[nH]c(=O)c2n1 | 0.588
25 | O=C1c2ccccc2C(=O)c2c(O)c(O)cc(O)c21 | -0.332
26 | O=C(O)CCCC[C@@H]1SC[C@@H]2NC(=O)N[C@@H]21 | 0.929

Row | SMILES | secreted FVIII-Gluc luciferase Z-score
27 | NC(Cn1ccc(=O)c(O)c1)C(=O)O (configuration not stated) | 0.208
28 | O=c1c2ccccc2oc2cc(O)c(C3COCC(CO)C(O)C(O)C3O)c(O)c12 (configuration not stated) | 0.341
29 | CCOC(=O)CCC(=O)OC1C(OC2C(C)C(OC3CC(C)(OC)C(O)C(C)O3)C(C)C(=O)OC(CC)C(C)(O)C(O)C(C)C(=O)C(C)CC2(C)O)OC(C)CC1N(C)C (configuration not stated) | 0.0842
30 | c1coc(CNc2ncnc3nc[nH]c23)c1 | 0.193
31 | COc1cc(-c2cc(=O)c3ccccc3o2)ccc1O | 1.57
32 | COc1cc2c(C(=O)c3ccccc3)c3c4c(cc(OC)c(OC)c4c2cc1OC)CCN3C | -1.18
33 | O=c1cc(-c2cccc(O)c2)oc2cccc(O)c12 | 0.424
34 | C[S+]([O-])CCC(N)C(=O)O (configuration not stated) | 1.1
35 | CN(C)[C@@H]1C(=O)C(C(=O)NCN2CCCC2)=C(O)[C@@]2(O)C(=O)C3=C(O)c4c(O)cccc4[C@@](C)(O)[C@H]3C[C@@H]12 | 0.407
36 | OC[C@H]1O[C@@H](O[C@@H]2[C@@H](CO)O[C@](O)(CO)[C@H]2O)[C@H](O)[C@@H](O)[C@H]1O | 0.26
37 | COC(=O)[C@H]1[C@H]2C[C@H]3c4[nH]c5ccccc5c4CCN3C[C@H]2CC[C@@H]1O | -0.252
38 | COc1cc2cc3c4c(cc(OC)c(OC)c4c2cc1OC)CCN3C | 0.0768
39 | NCCC(=O)N[C@@H](Cc1cnc[nH]1)C(=O)O | -1.31
40 | C=C(CO)C1Cc2c(ccc3c(=O)c4c(oc23)COc2cc(OC)c(OC)cc2-4)O1 (configuration not stated) | 0.0519
41 | O=c1cc(-c2ccccc2)oc2cc(O)c(O)c(O)c12 | -0.284
42 | COc1c2occc2cc2ccc(=O)oc12 | 0.821
43 | CC1C(=O)OC2CC34C5CC(C(C)(C)C)C36C(OC(=O)C6O)OC4(C(=O)O5)C21O (configuration not stated) | -0.604
44 | C=C1CCC(O)C/C1=C\C=C1/CCCC2(C)C1CCC2C(C)/C=C/C(C)C(C)C (configuration not stated) | -0.228
45 | O[C@@H]1COC2C1OC[C@@H]2O (some centres not stated) | 0.547
46 | COC1C(O)C(O)C(O)C(O)C1O (configuration not stated) | 0.358
47 | CC(=O)Oc1cc(OC(C)=O)c2c(=O)cc(-c3ccc(OC(C)=O)c(OC(C)=O)c3)oc2c1 | 0.33
48 | Nc1ncnc2c1ncn2C1OC(CO)C(O)C1OP(=O)(O)O (configuration not stated) | -0.295
49 | Cn1c(=O)c2c(ncn2C)n(C)c1=O | -0.0716
50 | O=c1cnn(C2OC(CO)C(O)C2O)c(=O)[nH]1 (configuration not stated) | -2.33
51 | CN1C(CC(=O)c2ccccc2)CCC[C@H]1CC(O)c1ccccc1 (some centres not stated) | -0.246
52 | Nc1ccn([C@@H]2O[C@H](CO)[C@@H](OP(=O)(O)O)[C@H]2O)c(=O)n1 | -0.278

Row | SMILES | secreted FVIII-Gluc luciferase Z-score
53 | COC1=CC(=O)CC(C)C12Oc1c(Cl)c(OC)cc(OC)c1C2=O (configuration not stated) | 0.0156
54 | C/C(=C\COc1cc(=O)[nH]c2ccccc12)CCC(O)C(C)(C)O (configuration not stated) | -0.128
55 | CC(C)(S)[C@H](N)C(=O)O | 0.41
56 | Cc1ccc2oc(-c3ccccc3)c(O)c(=O)c2c1 | 1.13
57 | C=C1CC/C=C(\C)CC[C@@H]2[C@@H]1CC2(C)C | 0.299
58 | CC(=O)[C@H]1CC[C@H]2[C@@H]3CCC4=CC(=O)CC[C@]4(C)[C@H]3CC[C@]12C | 0.00749
59 | COc1ccc(C2OCC3(COC(C)=O)C(C)C=C(C)C2C3C)cc1 (configuration not stated) | -1.63
60 | Nc1ncnc2c1ncn2C1OC(COP(=O)(O)OP(=O)(O)OP(=O)(O)O)C(O)C1O (configuration not stated) | 0.477
61 | O=c1cc(-c2ccccc2O)oc2c(O)c(O)ccc12 | 0.356
62 | CN1CCC[C@H]1c1cccnc1 | 0.197
63 | CC1(C)CC[C@]2(C(=O)O)CC[C@]3(C)C(=CCC4[C@@]5(C)CC[C@H](O)C(C)(C)C5[C@H](O)C[C@]43C)C2C1 (some centres not stated) | 0.207
64 | N[C@@H](Cc1ccc(O)cc1)C(=O)O | 0.446
65 | Cn1cnc2c1c(=O)[nH]c(=O)n2C | 0.889
66 | Nc1ncnc2c1ncn2[C@H]1C[C@H](O)[C@@H](CO)O1 | 1.23
67 | Nc1ccn([C@@H]2O[C@H](CO)[C@@H](O)[C@H]2O)c(=O)n1 | 1.12
68 | CC12CCC3c4ccc(O)cc4CCC3C1CCC2=O (configuration not stated) | 0.301
69 | C=C(CO)C1Cc2c(ccc3c2OC2COc4cc(OC)c(OC)cc4C2C3=O)O1 (configuration not stated) | -1.91
70 | O=c1ccn([C@H]2C[C@H](O)[C@@H](CO)O2)c(=O)[nH]1 | 0.515
71 | Nc1nc2c(ncn2[C@@H]2O[C@H](COP(=O)(O)O)[C@@H](O)[C@H]2O)c(=O)[nH]1 | 0.0522
72 | CC(=O)OC1CCC2(C)C(CCC3(C)C2C(=O)C=C2C4CC(C)(C(=O)OCCN5CCCCC5)CCC4(C)CCC23C)C1(C)C (configuration not stated) | 0.64
73 | C[C@@H]1O[C@@H](OC[C@H]2O[C@@H](Oc3c(-c4cccc(O)c4O)oc4cc(O)cc(O)c4c3=O)[C@H](O)[C@@H](O)[C@@H]2O)[C@H](O)[C@H](O)[C@H]1O | 1.27
74 | CC1CC[C@H](C(C)C)C(O)C1 (some centres not stated) | 0.453
75 | COc1ccc2oc(-c3ccc(O)cc3)cc(=O)c2c1 | 1.23
76 | C=CC(C)(O)CCC=C(C)C (configuration not stated) | -0.395
77 | O=c1cc(-c2ccc(O)cc2)oc2cc(O)cc(O)c12 | 0.864

Source: the supplement of paper PMC12024529
